Results filed as inconclusive are left out. The source made the active and inactive calls. Unless noted, the call rests on the fitted dose curve; in most records, active means well fitted curve in the direction sought with a large enough effect; inconclusive means small, poorly fitted or top-dose-only effect, or another doubt; inactive means no such curve, though single readings can be large; an effect the other way counts as inactive or inconclusive.
Key:
[1] = molecular target: Luciferin 4-monooxygenase (Photinus pyralis) (UniProt P08659); assay: Biochemical firefly luciferase enzyme assay for NPC (AID 624030);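 further: purified P. pyralis luciferase at 10 nM with luciferin and ATP substrate; nearly all actives have a fitted effect of over 70% in size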
Luciferin 4-monooxygenase (Photinus pyralis), sequence (P08659 whole entry, looked up): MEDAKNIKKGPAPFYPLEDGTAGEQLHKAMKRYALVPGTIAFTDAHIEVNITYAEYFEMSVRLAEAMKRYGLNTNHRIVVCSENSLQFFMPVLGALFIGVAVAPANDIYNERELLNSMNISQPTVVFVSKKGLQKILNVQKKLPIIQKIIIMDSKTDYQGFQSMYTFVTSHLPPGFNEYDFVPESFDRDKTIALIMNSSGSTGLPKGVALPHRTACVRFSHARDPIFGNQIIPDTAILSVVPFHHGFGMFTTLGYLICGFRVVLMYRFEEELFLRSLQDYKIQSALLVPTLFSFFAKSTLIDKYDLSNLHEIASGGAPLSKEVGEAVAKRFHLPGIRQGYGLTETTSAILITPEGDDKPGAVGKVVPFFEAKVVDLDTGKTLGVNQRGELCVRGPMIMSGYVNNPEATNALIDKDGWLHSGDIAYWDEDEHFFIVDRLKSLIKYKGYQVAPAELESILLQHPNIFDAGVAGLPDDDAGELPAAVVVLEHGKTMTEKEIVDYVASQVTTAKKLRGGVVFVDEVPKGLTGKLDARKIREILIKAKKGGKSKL
Outline: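 Purified P. pyralis luciferase at 10 nM in 50 mM Tris Acetate (final), luminescence read within 5 minutes of enzyme addition to compounds. Activity normalised to PTC124 versus DMSO; concentration-response curves classed by r2, magnitude and activity.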

[2] = S16 Schwann cell PMP22 intronic element firefly luciferase assay (AID 624032); further: nearly all actives have a fitted effect of over 30% in size
Outline: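 Rat S16 Schwann cells stably carrying firefly luciferase driven by a PMP22 intronic element, in 10% FBS, treated 24 h at 37 C. ONE-Glo luminescence normalized to PTC124 control and DMSO (0%); curves classed by r2, magnitude and activity.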

[3] = S16 Schwann cell PMP22 intronic element beta-lactamase assay (AID 624044; calls by dose curve; further: nearly all actives have a fitted effect of over 15% in size)
Outline: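 Beta-lactamase reporter under a PMP22 intronic regulatory element in stable S16 rat Schwann cells; 24 h compound exposure. 460 nm blue signal normalized between DMSO (0%) and potassium clavulanate, with 535 nm FRET tracking viability; curves classed by r2 and response.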

ATS95 = assay: qHTS profiling for inhibitors of Plasmodium falciparum proliferation (AID 504749); further: nearly all actives have a fitted effect of over 60% in size; details: P. falciparum in erythrocytes, SYBR Green DNA, 72 h; series mostly up to 12.8 µM
Outline: (§1)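 SYBR Green fluorescence (ex 485 nm, em 535 nm) reports parasite DNA after 72 h compound exposure of infected red cells at 0.3% parasitemia, 2.5% hematocrit; signal normalized to 0.29 uM artemisinin and vehicle wells.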

CP201 = assay: as above; details: P. falciparum in erythrocytes, SYBR Green DNA, 72 h; series mostly up to 12.8 µM
Outline: as §1

CP237 = assay: as above; details: P. falciparum in erythrocytes, SYBR Green DNA, 72 h; series mostly up to 12.8 µM
Outline: as §1

CP247 = assay: as above; details: P. falciparum in erythrocytes, SYBR Green DNA, 72 h; series mostly up to 12.8 µM
Outline: as §1

CP260 = assay: as above; details: P. falciparum in erythrocytes, SYBR Green DNA, 72 h; series mostly up to 12.8 µM
Outline: as §1

CP262 = assay: as above; details: P. falciparum in erythrocytes, SYBR Green DNA, 72 h; series mostly up to 12.8 µM
Outline: as §1

CP265 = assay: as above; details: P. falciparum in erythrocytes, SYBR Green DNA, 72 h; series mostly up to 12.8 µM
Outline: as §1

CP269 = assay: as above; details: P. falciparum in erythrocytes, SYBR Green DNA, 72 h; series mostly up to 12.8 µM
Outline: as §1

CP291 = assay: as above; details: P. falciparum in erythrocytes, SYBR Green DNA, 72 h; series mostly up to 12.8 µM
Outline: as §1

CP305 = assay: as above; details: P. falciparum in erythrocytes, SYBR Green DNA, 72 h; series mostly up to 12.8 µM
Outline: as §1

CP325 = assay: as above; details: P. falciparum in erythrocytes, SYBR Green DNA, 72 h; series mostly up to 12.8 µM
Outline: as §1

CP329 = assay: as above; details: P. falciparum in erythrocytes, SYBR Green DNA, 72 h; series mostly up to 12.8 µM
Outline: as §1

DIV14 = assay: as above; details: P. falciparum in erythrocytes, SYBR Green DNA, 72 h; series mostly up to 12.8 µM
Outline: as §1

DIV30 = assay: as above; details: P. falciparum in erythrocytes, SYBR Green DNA, 72 h; series mostly up to 12.8 µM
Outline: as §1

ICS = assay: as above; details: P. falciparum in erythrocytes, SYBR Green DNA, 72 h; series mostly up to 12.8 µM
Outline: as §1

P94_40 = assay: as above; details: P. falciparum in erythrocytes, SYBR Green DNA, 72 h; series mostly up to 12.8 µM
Outline: as §1

TAB165 = assay: as above; details: P. falciparum in erythrocytes, SYBR Green DNA, 72 h; series mostly up to 12.8 µM
Outline: as §1

Measured: Potency

C[C@@H]1C[C@H]2[C@@H]3C[C@H](F)C4=CC(=O)C=C[C@@]4(C)[C@]3(F)[C@H](O)C[C@]2(C)[C@@]1(O)C(=O)CO
inactive: all assays above

C[C@@H]1O[C@H](O[C@@H]2\C=C/C=C\C=C/C=C\C[C@H](C)OC(=O)/C=C\[C@H]3O[C@@H]3C[C@H](O)C[C@]3(O)C[C@@H](O)[C@@H](C(=O)O)[C@H](C2)O3)[C@@H](O)[C@H](N)[C@@H]1O (stereo in doubt)
inactive: all assays above

NS(=O)(=O)c1cc2c(cc1C(F)(F)F)N[C@H](Cc1ccccc1)NS2(=O)=O
not listed: [3]
inactive: all other assays above

NC[C@@H]1O[C@@H](O[C@H]2[C@H](O)[C@H](O[C@@H]3O[C@H](CO)[C@@H](O)[C@H](N)[C@@H]3O)[C@@H](N)C[C@H]2N)[C@H](N)C[C@@H]1O
inactive: all assays above

COc1c(O[C@H]2O[C@@H](CO)[C@@H](O)[C@@H](O)[C@@H]2O)cc2c(c1OC)-c1ccc(SC)c(=O)cc1[C@H](NC(C)=O)CC2
not listed: CP260
inactive: all other assays above

CS(=O)(=O)c1ccc([C@H](O)[C@H](CF)NC(=O)C(Cl)Cl)cc1
inactive: [2]

CCCC(=O)Nc1ccc(OC[C@@H](O)CNC(C)C)c(C(C)=O)c1
inactive: [1] | [2] | [3]

CCc1c(C)[nH]c2c1C(=O)[C@H](CN1CCOCC1)CC2
not listed: [3]
inactive: all other assays above

From PubChem BioAssay (NCATS)
